Bioassay records as filed in PubChem BioAssay.
Cycloheximide cs = affects cycloheximide protein synthesis inhibition readout, counter-screen. cell reporter, cycloheximide protein synthesis inhibition counterscreen. max response, %. 300,000 tested, 12% active; in the data active = max response mostly above about 13%, no sharp cut-off; inactive = mostly below about 14%; note: read at 38.3 µM for the half of the compounds with a filed dose; 0% is about no effect
Shiga inhibitor = inhibitors of Shiga toxin in Vero cells. Vero cells, Shiga toxin protein synthesis inhibition reporter. inhibition, % at 38.7 µM. 290,000 tested, 9.2% active. AID 2315; in the data active = inhibition mostly above about 28%, no sharp cut-off; inactive = mostly below about 43%; note: 0% is about no effect
SARS PLpro yeast = blocks SARS-CoV papain-like protease in a yeast assay | S. cerevisiae expressing SARS-CoV PLpro, growth rescue | Potency, µM (top dose mostly 32.9 µM), inactives show at the top dose activity, positive = growth rescue, most hits filed as activators | 330,000 tested, 0.19% active; note: potency is the fitted concentration of half-maximal effect; 0% is about no effect; nearly all actives have a fitted effect of over 55% in size
NS1 inh = influenza NS1 inhibition; Potency, µM (titrated, usually from 46.1 µM), for inactives: top-dose activity, positive = more growth; 270,000 tested, 0.4% active; AID 2326; note: potency is the fitted concentration of half-maximal effect; actives are rising curves; nearly all actives have a fitted effect of over 50% in size
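Compounds were scored for reversing the slow growth caused by influenza A NS1 in S. cerevisiae, measured by optical density at 600 nm. Assay medium contained 2% galactose at pH 6.0; NS1-free yeast of the same strain were the positive control.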
* marks the source's active call; other numbers are inactive results; ? = inconclusive; nt = no result given. In the library only some 12% were active in any assay of this set; here they are far more common. Unless noted, calls come from the whole dose curve.

SMILES | Cycloheximide cs | Shiga inhibitor | SARS PLpro yeast | NS1 inh
O=C(COc1ccc2ccccc2c1Br)Nc1ncn[nH]1 | 32* | 76* | -1% | 21%
O=C(/C=C/c1ccc(N2CCC(c3ccccc3)=N2)cc1)c1ccccc1 | 39* | 80* | -1% | nt
CC(C)(C)C(=O)NCCN1CCN(C(=O)C(C)(C)C)CC1 | -4 | 11 | 12% | 6%
Cc1cccc(NC(=O)CCC(=O)N/N=C/c2ccc(O)cc2O)c1 | -1 | 2 | 2% | -1%
COc1ccc(OC)c(NC(=O)c2nc(S(=O)(=O)Cc3ccccc3)ncc2Cl)c1 | 10 | 6 | -9% | -5%
Fc1ccc(Cn2nnnc2C(c2cccs2)N2CCN(C3CCCCC3)CC2)cc1 (stereo not given) | 14* | 55* | 0% | 1%
CN1CCN(c2ccc(NC(=O)COc3ccccc3Cl)cc2)CC1 | 26* | 76* | -4% | 2%
Cc1ccc(NC(=O)Nc2cc(S(C)(=O)=O)ccc2Cl)cc1 | 36* | 78* | 0% | -2%
COc1ccc(C(=O)OCC(=O)c2ccc(F)cc2)cc1OC | nt | nt | -2% | nt
O=C(Nc1nnc(S(=O)(=O)N2CCOCC2)s1)c1cccc(F)c1 | 20* | 31* | 2% | 5%
COc1ccc(CCNC(=O)c2cc(-c3ccncc3)nc3ccc(S(=O)(=O)N4CCOCC4)cc23)cc1OC | 9 | 6 | 11% | 8%
O=C(CSC1=Nc2ccccc2C2=NC(CC(=O)N3CCN(c4ccccc4)CC3)C(=O)N12)NCC1CCCO1 (stereo not given) | -1 | -5 | -1% | nt
O=Cc1cc(Br)c(OC(=O)N2CCOCC2)c(Br)c1 | 5 | 2 | -4% | -5%
O=C(NC1CCCCC1)c1cc2nc(-c3ccco3)cc(C(F)(F)F)n2n1 | -2 | 5 | -5% | 2%
COc1ccc(C(C)NC(=O)Nc2ccc(C(C)=O)cc2)cc1OC (stereo not given) | 23* | 23 | -4% | -2%
COc1cccc(NS(=O)(=O)NC(=O)c2c[nH]c3ccccc23)c1 | 45* | 53 | 2% | ?
O=C(NC(=S)NNC(=O)c1cc2ccccc2cc1O)c1ccco1 | 7 | 14 | 1% | 5%
Cc1ccc(CNc2ccc3c(c2)ncn3C)cc1 | 46* | 81* | -7% | -5%
O=[N+]([O-])c1ccc(S(=O)(=O)CC(CN2CCCCC2)N2CCCCC2)cc1 (stereo not given) | 14 | 24 | 0% | nt
CCc1ccc(Nc2ncc3c(n2)CC(C)(C)CC3=O)cc1 | 57* | 75* | -1% | -2%
COc1ccccc1Nc1nc(N)nc(CSC(=S)N2CCN(c3ccccc3)CC2)n1 | 18 | 21 | 2% | nt
CCN1C(=O)N(C)[C@@H](c2ccccc2)C(C(=O)OC)=C1C | 21* | 2 | -6% | -1%
Cc1cccnc1Nc1nc(-c2ccc(O)cc2O)cs1 | 39* | 112* | -35% | -66%
O=C(CSc1nnc2ccc3ccccc3n12)N1CCOCC1 | 63* | 32* | 3% | ?
COc1cccc(OC)c1C(=O)Nc1cccc(C(=O)Nc2cccc(C(=O)O)c2)c1 | -1 | -3 | 0% | 4%
SMILES | Cycloheximide cs | Shiga inhibitor | SARS PLpro yeast | NS1 inh
O=Cc1ccc(OCc2nnc(-c3ccccc3Br)o2)cc1 | 21 | 57* | -2% | -20%
CN(CC(=O)Nc1ccccc1Cl)C(=O)c1ccc(COc2ccccc2)cc1 | nt | nt | -6% | nt
CN(C)c1ccc(N=Nc2ccccc2C(=O)OCC(=O)NCC2CCCCC2)cc1 | 69* | 72* | -13% | 15%
COC(=O)C1=C(CS(=O)(=O)c2ccc(Cl)cc2)NC(=O)NC1c1ccc(O)c(OC)c1 (stereo not given) | -3 | -14 | 0% | 6%
CC1(C)CC(=O)C(N=Nc2ccc(C(F)(F)F)cc2[N+](=O)[O-])=C(O)C1 | -1 | -12 | -4% | -4%
CC(=O)c1cccc(NC(=O)N2C3CCC2CC(NC(=O)Nc2ccccc2)C3)c1 (stereo not given) | 5 | 10 | 0% | -2%
CC(C)CC(=O)NC(=S)Nc1sc2c(c1C(N)=O)CCC2 | 16 | 30 | -1% | 0%
c1ccc(Cn2c(-c3cncs3)nc3ccccc32)cc1 | 60* | 47 | -27% | -121%
Cc1cccc(CS(=O)(=O)c2ncc(Cl)c(C(=O)Nc3c(C)cccc3C)n2)c1 | 22* | 20 | -14% | -43%
COc1ccc(CC2(C)OC(c3ccc(C)c([N+](=O)[O-])c3)=NN2C(C)=O)cc1 (stereo not given) | 1 | 0 | -3% | -2%
Nc1c([N+](=O)[O-])cc(F)c(N2CCNCC2)c1Br | 7 | 2 | 0% | 18%
O=C(NCC(=O)N1CCc2ccccc2C1)c1ccc(Cl)cc1Cl | 13 | 14 | -1% | 0%
CC1=NN(c2cccc(F)c2)C(=O)/C1=C/c1ccc(N(C)C)cc1 | 2 | -11 | -6% | 1%
CCN(Cc1ccccc1)S(=O)(=O)c1ccc(C(=O)N(CCCN(C)C)c2nc3c(C)c(C)ccc3s2)cc1 | nt | nt | -11% | nt
CCCCCCCC/C=C/CCCCCCCC(=O)NCCOP(=O)(O)O | -5 | -1 | nt | nt
